Assay results: PubChem BioAssay (EPA / NIEHS)
Where “and” joins values, the source holds several entries; their conditions need not be identical. Equal values may be shown once. Where a structure was tested more than once in an assay, its records may differ in their call. Calls of active or inactive are those of the source. The calls were made as follows: active = hit-call score of the fitted dose curve at least 0.9, where 1 is the maximum; inactive = score below 0.9.

Assay: ATG_Ets_CIS: Attagene CIS-FACTORIAL HepG2 Assay for human Erythroblast Transformation Specific (ETS) (AID 2282941)
Conditions: HepG2 ETS cis-reporter transcription, actives raise or lower the signal
Protocol: ATG_CIS is a cell-based, multiplexed-readout assay that uses HepG2, a human liver cell line, with measurements taken at 24 hours after chemical dosing in a 24-well plate.ATG_Ets_CIS is one of 52 assay component(s) measured or calculated from the ATG_CIS assay. It is designed to make measurements of mRNA induction, a form of inducible reporter, as detected with fluorescence intensity signals by Reverse transcription polymerase chain reaction (RT-PCR) and Capillary electrophoresis technology.Data from the assay component ATG_Ets_CIS was analyzed into 1 assay endpoint. This assay endpoint, ATG_Ets_CIS, was analyzed with bidirectional fitting relative to DMSO as the negative control and baseline of activity. Using a type of inducible reporter, measures of mRNA for gain or loss-of-signal activity can be used to understand the reporter gene at the transcription factor-level as they relate to the gene ETS1. Furthermore, this assay endpoint can be referred to as a primary readout, because this assay has produced multiple assay endpoints where this one serves a reporter gene function. To generalize the intended target to other relatable targets, this assay endpoint is annotated to the dna binding intended target family, where the subfamily is winged helix-turn-helix.
Human liver HepG2 cells are transiently transfected with multiple reporter transcription units (MRTUs) in 6-well plates using FuGene 6 reagent (Roche; 3 ml FuGene/1 mg DNA). The MRTU constructs are regulated by a cis-regulating element (promoter). […] A major difference between the CIS and TRANS system is that in CIS activities of endogenous TFs are measured, whereas the TRANS assay evaluates changes in activities of exogenous, chimeric NR-Gal4 proteins. […] At the end of 24 hour incubation, total RNA was isolated using TriZol reagent (Invitrogen). The isolated RNA is then reverse-transcribed using oligo(dT) primer and Mo-MLV reverse transcriptase (Invitrogen) with DNAse I (Ambion) treatment for 30 min. The one-tenth of the produced cDNA was amplified by PCR using Taq DNA polymerase (Invitrogen) and two reporter sequence-specific primers. The PCR products were fluorescently labeled by primer extension with 6-arboxyfluorescein (6-FAM) 5'-labeled reporter sequence-specific primer (2 min at 95 C, 20 s at 68 C and 10 min at 72 C) and these products were digested with 5U of HpaI (New England Biolabs) for 2h at 37 C. The fragments were purified using Qiaquick PCR columns (Qiagen), analyzed on an ABI 3130xL genetic analyzer (Applied Biosystems) with peak positions identified by using a set of X-rhodamine (ROX)-labeled MapMarker1000 molecular weight standards (BioVentures). The raw capillary electrophoresis data was processed using Attagraph software (Attagene).

Row | Structure (SMILES) | outcome | AC50
1 | Clc1ccc(C(c2ccccc2Cl)C(Cl)(Cl)Cl)cc1 (stereo not given) | inactive | –
2 | Cc1cc(-c2ccc(N)c(C)c2)ccc1N | inactive | –
3 | Oc1ccc(C(c2ccc(O)cc2)(C(F)(F)F)C(F)(F)F)cc1 | inactive | 15.5 µM (active) and 17.5 µM (active)
4 | N#Cc1ccc(N(CC(N)=O)CC(F)(F)F)cc1C(F)(F)F | inactive | –
5 | COS(=O)(=O)OC | inactive | –
6 | Clc1ccc(C(Cl)(Cl)Cl)cc1 | inactive | –
7 | CCC(C)(c1ccc(O)cc1)c1ccc(O)cc1 | inactive | 53.8 µM (active)
8 | Cc1cccc([N+](=O)[O-])c1 | inactive | –
9 | O=C(N[C@H]1CN2CCC1CC2)c1cc2ccoc2cn1 | inactive | –
10 | Cc1cc2c3c(c1)C(c1ccccc1)=N[C@@H](NC(=O)c1ccncc1)C(=O)N3CC2 | – | 153 µM (active)
11 | CO/C=C(/C(=O)OC)c1ccccc1COc1cccc(C(F)(F)F)n1 | inactive | –
12 | CN(C)c1nc(=O)n(C2CCCCC2)c(=O)n1C | inactive | –
13 | Sc1ccccc1 | inactive | –
14 | C=CC(N)=O | inactive | –
15 | Cc1cc(O)ccc1Cl | inactive | –
16 | Cc1cccc(C)c1N | inactive | –
17 | CCC(C)c1cc([N+](=O)[O-])cc([N+](=O)[O-])c1O (stereo not given) | inactive | –
18 | CCNc1nc(NC(C)C)nc(SC)n1 | inactive | –
19 | CCSC(=O)N(CC)C1CCCCC1 | inactive | –

Row | Structure (SMILES) | outcome | AC50
20 | ClC(Cl)=C(c1ccc(Cl)cc1)c1ccc(Cl)cc1 | inactive | –
21 | CCCCCCOC(=O)c1ccccc1C(=O)OCCCCCC | inactive | –
22 | O=C(O)C(F)(F)C(F)(F)C(F)(F)C(F)(F)C(F)(F)C(F)(F)C(F)(F)C(F)(F)C(F)(F)F | inactive | –
23 | O=S(=O)(O)C(F)(F)C(F)(F)C(F)(F)C(F)(F)C(F)(F)C(F)(F)F | inactive | –
24 | Clc1ccc(Cl)cc1 | inactive | –
25 | ClC1=C(Cl)[C@]2(Cl)[C@@H]3[C@H]4C[C@H]([C@@H]5O[C@H]45)[C@@H]3[C@@]1(Cl)C2(Cl)Cl | inactive | –
26 | C[C@]12CCC(=O)C=C1CC[C@@H]1[C@@H]2CC[C@@]2(C)[C@H]1CC[C@]2(C)O | inactive | –
27 | O=C(NC(=O)c1cc(F)c(F)cc1Cl)Nc1cc(F)ccc1N1CCC(C(=O)O)CC1 | inactive | –
28 | c1ccc(-c2ccccc2)cc1 | inactive | –
29 | CC#Cc1cc(C)nc(Nc2ccccc2)n1 | inactive | –
30 | C=CC(=O)NCNC(=O)C=C | inactive | –
31 | C1CC2OC2CC1C1CO1 (stereo not given) | inactive | –
32 | CCCN(CCC)N=O | inactive | –
33 | Oc1c(Cl)c(Cl)c(Cl)c(Cl)c1Cl | inactive | 21.5 µM (active)
34 | CCCCCCCCCc1ccc(O)cc1 | inactive | –
35 | O=NN(c1ccccc1)c1ccccc1 | inactive | –
36 | CCOC(=O)C(O)(c1ccc(Cl)cc1)c1ccc(Cl)cc1 | inactive | –
37 | CC(C)(c1ccccc1)c1ccc(O)cc1 | inactive | –
